PAFAH1B2 inh = PAFAH1B2 enzyme inhibitors, primary screen, biochemical, fluorescence polarization, human. recombinant PAFAH1B2, FP-rhodamine activity probe. inhibition, % at 3.39 µM. actives 1.2% (n = 340,000). Platelet-activating factor acetylhydrolase IB subunit alpha2 (Homo sapiens), P68402. AID 492953, 2010;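 active means inhibition above the mean of all tested compounds plus 3 SD, cut at about 24% in these data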;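 further: 0% = enzyme with DMSO and 100% = wells lacking PAFAH1B2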
Target sequence (P68402 whole entry, looked up): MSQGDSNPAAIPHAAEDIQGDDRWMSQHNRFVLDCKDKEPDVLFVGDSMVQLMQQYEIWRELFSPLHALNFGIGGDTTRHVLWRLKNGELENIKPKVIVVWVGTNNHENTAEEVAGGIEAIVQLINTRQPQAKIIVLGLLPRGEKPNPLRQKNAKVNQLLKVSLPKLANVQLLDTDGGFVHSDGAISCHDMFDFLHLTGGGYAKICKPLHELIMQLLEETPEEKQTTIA
PAFAH1B3 inh = PAFAH1B3 enzyme inhibitors, primary screen, biochemical, fluorescence polarization, human; recombinant PAFAH1B3, FP-rhodamine probe; inhibition, % at 3.39 µM; actives 0.28% (n = 340,000);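 active means inhibition above the screen-wide average of all tested compounds plus 3 SD, cut at about 25% in these data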;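 further: 0% = enzyme with DMSO only and 100% = wells lacking PAFAH1B3 protein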
PAFAH2 inh = PAFAH2 enzyme inhibitors, primary screen, biochemical, fluorescence polarization, human; Platelet-activating factor acetylhydrolase 2, cytoplasmic (Homo sapiens), Q99487; recombinant PAFAH2, FP-rhodamine activity probe; inhibition, % at 3.39 µM; actives 0.99% (n = 340,000);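 active means inhibition above the mean over all tested compounds plus 3 SD, cut at about 30% in these data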;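 further: inhibitors block probe labeling of enzyme so polarization drops; 0% = enzyme with DMSO and 100% = wells lacking PAFAH2 protein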
pPAFAH inh = pPAFAH enzyme inhibitors, primary screen, biochemical, fluorescence polarization, human; Platelet-activating factor acetylhydrolase (Homo sapiens), Q13093; recombinant pPAFAH, FP-rhodamine probe fluorescence polarization; inhibition, % at 3.39 µM; actives 1.5% (n = 330,000);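 active means inhibition above the mean inhibition across the screen plus 3 SD, cut at about 25% in these data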;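 further: inhibitors block binding of the rhodamine activity-based probe so polarization drops; 0% = enzyme with DMSO and 100% = wells lacking pPAFAH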
TCR-CD3 inh = inhibitors of human TCR-CD3 interaction, primary screen, biochemical, fluorescence, TAMRA-labeled TCR probe. T-cell receptor (TCR). inhibition, % at 9.4 µM. actives 0.37% (n = 360,000). AID 651800, 2012; in the data active means inhibition above about 19%;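 further: recombinant mutant TCR 2C K166C tagged with TAMRA read by polarization; 0% = receptor in buffer alone and 100% = receptor with positive control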
Active calls of the source: *; x = no result given. Shown are actives, neighbours in structure and some others; about 2.7% of the full set was active somewhere.

SMILES	PAFAH1B2 inh	PAFAH1B3 inh	PAFAH2 inh	pPAFAH inh	TCR-CD3 inh
O=C(CCC(=O)N1CCSc2ccccc21)NCc1ccc(Cl)cc1	25*	-3	9	0	-4
N#Cc1cc2c(nc1SCC(O)CS(=O)(=O)Cc1ccc(Cl)cc1)CCCC2 (stereo not given)	30*	-2	10	14	-4
COc1ccc(-c2ccc(/C=N/NC(=O)Cc3nnc(N)s3)o2)cc1Cl	x	x	x	24	-5
O=C(O)c1cc(-n2nnnc2SCc2ccc([N+](=O)[O-])cc2)ccc1Cl	26*	4	4	7	-1
Cc1ccc(NS(=O)(=O)c2ccc3[nH]c(=O)sc3c2)cc1	22	-4	-1	29*	3
CCN(CC)c1ccc(/C=N/NC(=O)c2cccc(S(=O)(=O)N3CCOCC3)c2)cc1	4	1	11	12	5
Cn1ccc(C(=O)OCC(=O)Nc2cccc3ccccc23)n1	-3	13	50*	0	6
C/C(=N\OCc1nc2ccccc2c(=O)n1/N=C/c1cc([N+](=O)[O-])ccc1O)c1ccccc1	0	18	25	62*	23*
Nc1c(C(=O)NCc2ccco2)sc2nc3c(cc12)C(=O)CCC3	2	-7	1	28*	1
Nc1[nH]c(C(=O)c2ccc(Br)cc2)c(-c2ccccc2)c1C(=O)NCCc1c[nH]c2ccccc12	x	x	x	x	-3
COc1ccc(Cl)cc1NC(=O)c1cccc([N+](=O)[O-])c1O	10	10	9	x	-11
COc1ccc(OC)c(NC(=O)CN2CCC(C(=O)c3ccc(C)cc3)CC2)c1	0	7	-7	29*	-5
N#Cc1c(NC(=O)c2ccco2)sc2c1CCC2	11	4	-50	30*	10
COC(=O)C1=C(C)N(Cc2ccc(Cl)cc2)C(=S)NC1c1ccc(Br)cc1 (stereo not given)	x	x	x	x	-7
Cc1ccc(C)c(NC(=O)Cn2ccn(-c3ccc4c(c3)OCO4)c(=O)c2=O)c1	-1	-1	-9	1	1
O=C(COC(=O)CCCOc1ccc(Cl)cc1Cl)Nc1cccc(Cl)c1	-8	-24	1	10	-11
CCn1cc(C(=O)NCc2ccc(C)cc2)c(=O)c2cc(S(=O)(=O)N(C)C)ccc21	7	2	-1	-9	-4
COc1cc([N+](=O)[O-])c(OC)cc1Nc1ccccc1C(=O)O	x	x	x	x	1
CCOc1ncccc1C(=O)OCC(=O)Nc1ccc(S(=O)(=O)N2CCCC2)cc1	0	15	10	2	-6
CC1CN(S(=O)(=O)c2cccc(C(=O)OCC(=O)c3cccs3)c2)CC(C)O1 (stereo not given)	-4	10	14	0	-5
CC1(c2ccc(Cl)cc2)NC(=S)N2C1NC(=S)N2c1ccccc1 (stereo not given)	35*	1	0	-1	-2
O=C(CSc1nc2ccccc2s1)NCCOc1ccccc1	27*	4	-6	12	-13
CCCOc1ccccc1OCC(=O)N1CCN(S(=O)(=O)c2ccc(Cl)cc2)CC1	25*	-1	-4	2	-3
O=C(NNC(=O)C12CC3CC(CC(C3)C1)C2)c1ccccc1O	36*	14	63*	5	0
CC(C)NC(=O)c1cc(C2CCCCN2C(=O)c2ccc(C(C)C)cc2)on1 (stereo not given)	x	x	x	x	-2
SMILES	PAFAH1B2 inh	PAFAH1B3 inh	PAFAH2 inh	pPAFAH inh	TCR-CD3 inh
O=C(c1cc(-c2ccco2)nc2ccccc12)N1CCN(Cc2ccccc2)CC1	3	2	2	11	-6
NS(=O)(=O)c1ccc(NC(=O)CSc2nc3ccccc3n2-c2ccccc2)cc1	-3	-15	-15	32*	-1
O=c1c2c(nc3cc(-c4ccccc4Cl)[nH]n13)CCS2	3	4	22	14	13
COc1cc(/C=C2\SC(=O)N(Cc3ccc(Cl)cc3)C2=O)cc([N+](=O)[O-])c1O	39*	19	49*	x	1
Nc1nnn(CC(=O)N/N=C/c2cn[nH]c2-c2ccccc2)n1	7	6	12	4	-4
COCCNC(=O)c1onc(CSc2ccc(Cl)cc2)c1C(=O)O	28*	6	10	4	1

Source: PubChem BioAssay
